In all, about 2,100 compounds went through this assay and about 770 (37%) were called active. Some of the results follow. Unmarked numbers belong to inactive results.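 Rule for the calls: active = by-eye trace score of 1 for enhancers or -1 for inhibitors, so actives lie on both sides (some results past the limit were not filed as active); inactive = score 0, or 3 fluorescent, or 4 baseline rise.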
Biological target: G protein-activated inward rectifier potassium channel 2 (Homo sapiens) + G protein-activated inward rectifier potassium channel 1 (Homo sapiens) (UniProt P48051+P48549)
Test: GIRK1/2 thallium flux modulators, retest, confirmation, cell-based, HEK293 rmGlu8/hGIRK1/2, FluoZin-2 (AID 623911)
Details: HEK293 rmGlu8/hGIRK1/2, thallium flux FluoZin-2; actives lie on both sides; glutamate co-added at its EC20 level

Chain of G protein-activated inward rectifier potassium channel 2 (Homo sapiens) + G protein-activated inward rectifier potassium channel 1 (Homo sapiens) (P48051 whole entry, looked up): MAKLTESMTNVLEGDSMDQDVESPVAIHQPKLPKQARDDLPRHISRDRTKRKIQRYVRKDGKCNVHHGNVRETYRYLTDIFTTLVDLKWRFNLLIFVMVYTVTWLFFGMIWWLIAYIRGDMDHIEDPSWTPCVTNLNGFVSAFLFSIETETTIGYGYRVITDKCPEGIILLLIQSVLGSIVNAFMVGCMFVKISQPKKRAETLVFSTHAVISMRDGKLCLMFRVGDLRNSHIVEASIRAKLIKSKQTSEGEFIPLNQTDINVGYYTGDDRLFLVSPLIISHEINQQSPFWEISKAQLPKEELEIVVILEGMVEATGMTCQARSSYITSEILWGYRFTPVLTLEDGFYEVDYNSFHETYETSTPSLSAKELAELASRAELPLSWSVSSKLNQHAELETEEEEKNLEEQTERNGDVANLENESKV
Chain of G protein-activated inward rectifier potassium channel 2 (Homo sapiens) + G protein-activated inward rectifier potassium channel 1 (Homo sapiens) (P48549 whole entry, looked up): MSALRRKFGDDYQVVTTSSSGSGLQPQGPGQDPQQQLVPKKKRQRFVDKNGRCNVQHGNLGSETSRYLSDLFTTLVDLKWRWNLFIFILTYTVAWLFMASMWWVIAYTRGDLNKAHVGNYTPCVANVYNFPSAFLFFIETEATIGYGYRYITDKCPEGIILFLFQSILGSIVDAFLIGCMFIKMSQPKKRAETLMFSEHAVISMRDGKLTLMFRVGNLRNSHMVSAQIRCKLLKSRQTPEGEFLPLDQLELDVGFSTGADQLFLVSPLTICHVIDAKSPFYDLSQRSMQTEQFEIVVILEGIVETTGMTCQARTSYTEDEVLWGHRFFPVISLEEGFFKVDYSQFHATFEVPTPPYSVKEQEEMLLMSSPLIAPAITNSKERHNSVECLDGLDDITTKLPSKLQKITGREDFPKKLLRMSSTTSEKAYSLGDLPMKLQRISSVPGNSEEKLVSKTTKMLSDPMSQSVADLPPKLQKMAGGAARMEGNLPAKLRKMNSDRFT

For COc1ccc2nc3oc(C(=O)Nc4ccc(OC)c(OC)c4)cc3cc2c1, which manual score is on record?
Its manual score is 0.

How did the manual score turn out when S=C(NN=C1C2CC3CC(C2)CC1C3)Nc1ccccc1 was run?
Its manual score is 0.

Which manual score does the source give for CCn1c(O)c(N=NC(=O)CNc2cccc(C)c2)c2ccccc21 here?
The manual score was 0.

For COc1cccc(NC(=O)CSc2nnc(-c3ccoc3C)n2-c2ccccc2)c1, which manual score is on record?
The manual score was -0.5.

Which manual score does the source give for CCc1c(C)sc(NC(=O)CCc2ccc(OC)cc2)c1C(N)=O here?
The manual score was 0.

For COc1ccc(OC)c(Nc2ncnc3c2cnn3-c2cccc(C)c2)c1, which manual score is on record?
Its manual score is 0.

How did the manual score turn out when O=C(c1cccc(F)c1)N1CCN(C(=O)c2cc(-c3ccc(Cl)cc3Cl)on2)CC1 was run?
The manual score was 0.

How did the manual score turn out when CCn1nc(C(=O)OCC(=O)N2CCc3ccccc32)c2ccccc2c1=O was run?
Its manual score is -1 (active).

With S=C(NCc1ccco1)N/N=C/c1ccc(Cl)cc1 as the molecule, how does the manual score read?
The manual score was 0.

Which manual score does the source give for O=C(NNC(=O)c1cccnc1SCc1cccc([N+](=O)[O-])c1)c1ccccn1 here?
Its manual score is 0.

COc1cc2c(cc1NC(=O)COc1ccccc1OC)oc1ccccc12 was tested. Which manual score did it give?
Its manual score is 0.

How did the manual score turn out when O=C(COc1c(Br)cc(Br)c2cccnc12)N1CCc2ccccc2C1 was run?
Its manual score is 0.

For CC(C)Cn1c2c(c(O)c(C(=O)Nc3ncccc3O)c1=O)CCCC2, which manual score is on record?
Its manual score is 0.

For CCCCn1c(O)c(N=Nc2ccccn2)c2ccccc21, which manual score is on record?
Its manual score is 0.

For COC(=O)c1c(NC(=S)NC(=O)c2ccco2)sc2c1CCCC2, which manual score is on record?
Its manual score is 0.

Which manual score does the source give for C=CCSc1nc2sc3c(c2c(=O)n1CC)CCc1ccccc1-3 here?
Its manual score is 1 (active).

O=C(NC(=S)Nc1ccc(N2CCOCC2)c(Cl)c1)c1cncc(Br)c1 was tested. Which manual score did it give?
Its manual score is 1 (active).

Which manual score does the source give for CC1(C)CC2CC(C)(CN2c2ncnc3ccccc23)C1 (stereo not given) here?
The manual score was -1 (active).

For CCN(CC)CCCn1c(=S)[nH]c2cc(Cl)ccc2c1=O, which manual score is on record?
Its manual score is 0.

Cc1ccccc1NC(=S)NC(=O)CCc1ccccc1 was tested. Which manual score did it give?
The manual score was 0.

Which manual score does the source give for CCNC(=S)N/N=C(\C)c1ccc(Cl)s1 here?
The manual score was 0.

With COc1ccc2cc(C(=O)NCC(=O)O)sc(=O)c2c1OC as the molecule, how does the manual score read?
Its manual score is 0.

O=C(Nc1cccs1)Nc1c(F)c(F)c(F)c(F)c1F was tested. Which manual score did it give?
Its manual score is 1 (active).

How did the manual score turn out when COC(=O)c1cc(=O)n(CCc2ccc(OC)cc2)c(=Nc2ccc(F)c(Cl)c2)s1 was run?
Its manual score is 0.

With CO/N=C(\Cn1ncc(N2CCCC2)c(Br)c1=O)c1ccc(Cl)cc1 as the molecule, how does the manual score read?
Its manual score is -1 (active).

How did the manual score turn out when S=c1[nH]nc(-c2cc3c(s2)-c2ccccc2CC3)o1 was run?
Its manual score is 1 (active).

CCOC(=O)c1ccc(NC(=O)N2CCN(Cc3cccc(F)c3)CC2)cc1 was tested. Which manual score did it give?
Its manual score is -1 (active).

How did the manual score turn out when O=C1CN(C(=O)CSc2nc3ccccc3c(=O)n2Cc2ccc(F)cc2)c2ccccc2N1 was run?
The manual score was 0.5.

CNC(=S)N/N=C1\C(=O)c2cccc3cccc1c23 was tested. Which manual score did it give?
The manual score was 1 (active).

With CCOC(=O)Cc1csc(NC(=S)NC(=O)c2ccc(C)cc2)n1 as the molecule, how does the manual score read?
Its manual score is 1 (active).

For O=C(C1CCN(S(=O)(=O)c2cccc3cccnc23)CC1)N1CC=C(c2ccccc2)CC1, which manual score is on record?
Its manual score is -1 (active).

CCOc1cc(C2NN=C(c3ccc(C)cc3)S2)ccc1O (stereo not given) was tested. Which manual score did it give?
Its manual score is 0.5.

CCCc1nc2ccccc2c(=O)n1/N=C/c1c(C)[nH]n(-c2ccc(C)cc2)c1=O was tested. Which manual score did it give?
Its manual score is 1 (active).

Which manual score does the source give for Cc1ccccc1C(=O)Nc1ccccc1C(=O)N/N=C\c1ccco1 here?
Its manual score is 1 (active).

For O=C(c1ccc(Br)o1)N1CCN(c2ccc3nnc(-c4ccc(F)cc4)n3n2)CC1, which manual score is on record?
Its manual score is 0.

For CCN(CC)c1ccc2cc(-c3nnc(-c4ccccc4)o3)c(=O)oc2c1, which manual score is on record?
Its manual score is 3.

With CNc1nc(Cl)nc(NC(C)(C)C)n1 as the molecule, how does the manual score read?
Its manual score is 0.

With O=C(NC(=S)Nc1ccccc1N1CCCC1)c1ccc([N+](=O)[O-])cc1 as the molecule, how does the manual score read?
Its manual score is 1 (active).

With O=C(COc1ccccc1)NNC(=S)NC(=O)c1ccc(Cl)cc1Cl as the molecule, how does the manual score read?
The manual score was 1 (active).

FC(F)(F)Oc1ccc(NC(=S)NCc2ccccc2)cc1 was tested. Which manual score did it give?
The manual score was 0.

How did the manual score turn out when O=C(COc1ccccc1)NC(=S)N1CCc2ccccc21 was run?
The manual score was 1 (active).

With CCNC(=O)NC(=O)COC(=O)CCCSc1nc2ccccc2[nH]1 as the molecule, how does the manual score read?
Its manual score is 0.

For COc1ccc(Nc2nc(-c3cccc([N+](=O)[O-])c3)nc3ccccc23)cc1, which manual score is on record?
Its manual score is 0.

With Cc1ccc(OCC(=O)NNC(=O)C(C)Sc2ncnc3sc(C)c(C)c23)cc1 (stereo not given) as the molecule, how does the manual score read?
The manual score was 1 (active).

For CCOC(=O)c1c(C)[nH]c2c1cc(O)c1ccccc12, which manual score is on record?
Its manual score is 0.

How did the manual score turn out when COc1cc(CNc2ccc(N3CCCC3)cc2)ccc1OCc1ccccc1 was run?
Its manual score is 0.

Which manual score does the source give for COC(=O)c1ccc(CSc2ccc3nnc(-c4ccccc4)n3n2)o1 here?
The manual score was -1 (active).

How did the manual score turn out when COCCCN1C(=O)C(=O)/C(=C(/O)c2ccc(C)cc2)C1c1ccccc1 (stereo not given) was run?
Its manual score is 0.

With COC(=O)C(C)Sc1nc2c(c(=O)n(C)c(=O)n2C)n1Cc1cccc(C)c1 (stereo not given) as the molecule, how does the manual score read?
The manual score was 0.

For S=c1nc(C2CC2)[nH]c2ccccc12, which manual score is on record?
The manual score was 1 (active).

For O=C(CNC(=S)NC(=O)c1ccco1)c1ccccc1, which manual score is on record?
Its manual score is 1 (active).

With CCOC(=O)C1=C(O)C(=O)N(c2ccc(S(N)(=O)=O)cc2)C1c1ccccc1 (stereo not given) as the molecule, how does the manual score read?
Its manual score is 0.

Which manual score does the source give for CCN(CC)c1ccc2cc(C=O)c(=O)oc2c1 here?
Its manual score is 3.

How did the manual score turn out when Cc1oc(-c2ccccc2F)nc1CS(=O)(=O)CC(=O)NCCN(C)C1CCCCC1 was run?
Its manual score is -1 (active).

How did the manual score turn out when S=c1[nH]nc(-c2ccc(Br)o2)n1Cc1ccccc1 was run?
The manual score was 1 (active).

How did the manual score turn out when COC(=O)c1ccccc1NC(=S)NC(=O)COc1ccc(C)cc1 was run?
The manual score was 0.

Which manual score does the source give for O=C(Oc1c(Cl)cc(Cl)c2cccnc12)c1cccc([N+](=O)[O-])c1 here?
Its manual score is 1 (active).

For O=C(Nc1nnc(-c2ccc3c(c2)CCCC3)o1)c1ccc(Cl)cc1Cl, which manual score is on record?
The manual score was 1 (active).

Cc1cc(NC(=O)CSc2nc3ccccc3c(=O)n2Cc2ccccc2)no1 was tested. Which manual score did it give?
The manual score was 0.

Which manual score does the source give for CC(c1ccco1)N(C(=O)c1ccccc1NS(=O)(=O)c1cc([N+](=O)[O-])ccc1Cl)c1ccccn1 (stereo not given) here?
The manual score was 0.

Which manual score does the source give for CCn1c(NC(=O)Nc2cccc(C)c2C)cc2sccc21 here?
The manual score was 0.

With Cc1cccc(S(=O)(=O)NC(Cc2c[nH]c3ccccc23)C(=O)O)c1 (stereo not given) as the molecule, how does the manual score read?
Its manual score is 0.

How did the manual score turn out when CCOC(=O)c1cc(-c2ccc(Cl)cc2)nc2c1c(C)nn2CCC#N was run?
Its manual score is 0.

With CCc1ccc(NCc2cc3c(C)nn(-c4ccccc4)c3[nH]c2=O)cc1 as the molecule, how does the manual score read?
Its manual score is 0.

For O=C(CSCC(=O)N1CCCCC1)Nc1nc(-c2ccc(Cl)s2)cs1, which manual score is on record?
Its manual score is 0.

With Cc1cc([N+](=O)[O-])ccc1-c1ccc(C2Nc3ccccc3C(=O)N2O)o1 (stereo not given) as the molecule, how does the manual score read?
Its manual score is 0.

How did the manual score turn out when COc1ccc(C/C(C)=N/NC(=S)Nc2ccccc2)cc1 was run?
The manual score was 0.

Which manual score does the source give for Cn1c(=O)c2c(nc3sccn32)n(C)c1=O here?
The manual score was 0.

How did the manual score turn out when Cc1nc(NCCc2ccc(S(N)(=O)=O)cc2)c2c(C)c(C)sc2n1 was run?
The manual score was 1 (active).

How did the manual score turn out when CCOP(=O)(c1ccccc1)c1nc(-c2ccccc2C)oc1N1CCCCC1 (stereo not given) was run?
Its manual score is -1 (active).
